Source: PubChem (National Center for Advancing Translational Sciences (NCATS))
Only some compounds are listed: those with a hit (about 19% of all), similar ones and a draw of the others.
HT1080NT lethal: kills 2HG-producing HT-1080-NT fibrosarcoma cells. HT-1080-NT fibrosarcoma viability, CellTiter-Glo ATP luminescence, 48 h. Potency, µM (top dose mostly 46.1 µM), for the others: at the top dose activity, negative = less viability, actives largely listed as cytotoxic. 360,000 tested, 1.6% active. AID 686970;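 further: NT is the 2HG producing partner of a matched IDH1 knockdown line; potency means the concentration at half of the fitted maximal effect; 0% = DMSO-treated cells and -100% = media-only wells without cells; nearly all actives have a fitted effect of over 55% in size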
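HT-1080-NT fibrosarcoma cells (2HG-overproducing), 750 cells/well in RPMI with 5% FBS, dosed after 2 h and incubated 48 h at 37C. CellTiter-Glo luminescence normalized to DMSO and no-cell wells; concentration-response curves fitted and classed.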
HT1080 IDH1KD tx: HT-1080 IDH1 knockdown cell toxicity (counter line) | HT-1080 IDH1 knockdown viability, ATP luminescence, 48 h | Potency, µM (top dose mostly 46.1 µM), for the others: top-dose activity, negative = toxicity, usual class: cytotoxic | 360,000 tested, 2% active;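 further: potency means the concentration at half of the fitted maximal effect; 0% = DMSO wells and -100% = cell-free medium wells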
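Cytotoxicity counter-line: IDH1KD HT-1080, 48 h, CellTiter-Glo. Curves classed by r2, magnitude and activity.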
DT40 TDP1 no CPT: qHTS for Inhibitors of human tyrosyl-DNA phosphodiesterase 1 (TDP1): qHTS in cells in absence of CPT | 420,000 tested, 15% active | AID 686978, 2013 | Potency, µM (doses to about 46.2 µM), inactives show top-dose activity change, negative = growth inhibition, most hits filed as inhibitors | DT40 Tdp1-/- hTDP1 cells, no CPT, ATP luminescence, 48 h; further: potency means the concentration at half of the fitted maximal effect; nearly all actives have a fitted effect of over 55% in size
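Growth kinetics read by CellTiter-Glo luminescence after ≥48 hr at 37 °C. Cells: DT40 Tdp1-/- stably carrying human TDP1, 400 per well, compound exposure in the absence of CPT (DMSO vehicle).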
IL-1B inflam inh: inhibitors of inflammasome signaling (IL-1 beta secretion). THP-1 LPS/ATP IL-1B secretion, AlphaLISA, 16 h; stronger effect = lower value. activity change, % at 57.5 µM. 360,000 tested, 4.7% active. AID 743279; in the data active means activity change below about -50%; inconclusive means mostly about -30% to -49%
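Secreted IL-1B measured by AlphaLISA bead assay after 16 h compound exposure of THP-1 cells; compounds (final up to 57.5 uM) added 1 h before LPS (250 ng/mL) and ATP (1.25 mM) stimulation; lower signal means less secretion.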
uPA generation: blocks generation of uPA at the cell surface | cell surface uPA generation assay, qHTS | Potency, µM (highest dose often 38.3 µM), for the others: top-dose activity change, negative = inhibition, most hits filed as inhibitors | 330,000 tested, 0.31% active | AID 540303; active means well fitted inhibition curve with a large enough effect; inconclusive means small, poorly fitted or top-dose-only effect; inactive means no such curve, though single readings can be large or run the other way; tested in mouse RAW 264.7 cells; further: potency means the concentration at half of the fitted maximal effect; nearly all actives have a fitted effect of over 55% in size
TDP1 cell CPT: DT40-hTDP1 cell growth loss with CPT; AID 686979; chicken DT40 Tdp1-/-;hTDP1 cells + 20 nM CPT, ATP luminescence, 48 h; 420,000 tested, 12% active; Potency, µM (top dose mostly 46.2 µM), inactives show top-dose activity change, negative = growth inhibition, actives largely listed as inhibitors; further: potency means the concentration at half of the fitted maximal effect; nearly all actives have a fitted effect of over 55% in size
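Chicken DT40 Tdp1-/- cells complemented with human TDP1, 400 cells/well, exposed to compounds plus 20 nM camptothecin for at least 48 h at 37 C; viability read as ATP content by CellTiter-Glo luminescence.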
The depositor's hits bear a star; ? = inconclusive; / = no result given; ! = repeats disagree; [ ] = another dose, or the depositor's remark. Unless noted, the call rests on the fitted dose curve; in most records, active means well fitted curve in the direction sought with a large enough effect; inconclusive means small, poorly fitted or top-dose-only effect, or another doubt; inactive means no such curve, though single readings can be large; an effect the other way counts as inactive or inconclusive. Unless noted, on the % scale 0 is the no-effect control and ±100 the full control effect.

SMILES	HT1080NT lethal	HT1080 IDH1KD tx	DT40 TDP1 no CPT	IL-1B inflam inh	uPA generation	TDP1 cell CPT
CC1(C(=O)NC2CCCC2)CCN1C(=O)Cc1ccc(-c2ccccc2)cc1 (stereo not drawn)	?	?	23.1µM*	-12.0	/	16.4µM*
CC(C)NC(=O)c1nn(C)c2c1CS(=O)(=O)c1ccccc1-2	/	/	0.4%	/	/	-20.1%
COc1ccc(NC(=O)C2CCN(C(=O)c3cccs3)CC2)cc1	-0.8%	-3.0%	-20.9%	-11.7	-2.2%	-13.6%
CC(C)(C)NC(=O)C(c1ccc(F)cc1)N(Cc1cccs1)C(=O)c1ccc(CN2CCOCC2)o1 (stereo not drawn)	1.9%	-0.3%	?	-52.7*	/	-6.6%
CC(=O)N1CCCc2cc(S(=O)(=O)N3CCC(C)CC3)ccc21	8.9%	12.5%	-4.1%	14.5	-1.8%	2.9%
CCOC(=O)N1CCC(NS(=O)(=O)c2cc(C(=O)OC)n(C)c2)CC1	-8.5%	5.8%	-7.2%	18.7	18.0%	5.3%
Cc1c(C(=O)N2CCCC2)oc2c1-c1nn(CC(=O)NCCCN3CCCCC3)cc1CC2	1.3%	10.3%	2.3%	-26.5	0.8%	-1.6%
Cc1nnc(SCC(=O)N(CC(C)C)C2CCS(=O)(=O)C2)s1 (stereo not drawn)	-6.9%	-9.8%	9.6%	12.0	7.8%	-3.1%
COc1ccc(CCNC(=O)c2ccc(CS(=O)(=O)c3ccc(C)cc3)o2)cc1OC	4.3%	-8.8%	14.6µM*!	3.3	5.1%	?
CSc1ccc(/C=N/N(C)S(=O)(=O)c2ccc(C)cc2)cc1	1.8%	1.3%	7.31µM*	-14.8	-4.7%	?
Cc1cccc2nc(-c3cccnc3)c(NCCC(C)C)n12	?	?	16.4µM*	-82.3*	4.5%	9.2µM*
CCCCCCSc1ccc(-c2nc3ccc(C)cn3c2NCc2ccccc2)cc1OC	-24.0%	?	18.4µM*	-52.7*!	2.2%	16.4µM*
CN(c1cccc(NC(=O)CSc2ccc(Cl)cc2)c1)S(C)(=O)=O	?	?	11.2µM*	-14.3	/	10µM*
CC(=O)C1=CCC(c2ccccc2)N(Cc2ccccc2)C1 (stereo not drawn)	?	?	14.6µM*	-111.7*	/	?
c1ccc(-c2cccc(-c3ccccn3)n2)nc1	?	0.282µM*	3.66µM*	47.1	/	2.06µM*
O=C(c1ccco1)N1CCC2(CC1)CN(c1cccc(-c3ccccc3)c1)C2	/	/	13µM*	/	/	23.1µM*
Clc1cccc(Cl)c1CSc1nnc([C@@H]2CCCN2)o1	-10.9%	0.7%	-14.5%	3.7	1.8%	-4.2%
c1ccc(Nc2nc(NCCN3CCOCC3)nc(Nc3ccccc3)n2)cc1	?	?	?	-7.4	5.7%	?
CC(=O)C1=CCC(c2ccc(Cl)cc2)N(S(=O)(=O)c2ccccc2C)C1 (stereo not drawn)	?	16.4µM*	23.1µM*	-19.5	/	29.1µM*
CNc1nc(NCc2ccco2)c2ccccc2n1	/	/	15.8µM*	/	/	10µM*
OCC[C@@H]1NCc2cc(CO)cc(-c3ccccc3)c21	3.9%	7.1%	18.4µM*	?	22.8%	20.6µM*
CCOc1ccc(S(=O)(=O)Nc2nc3ccccc3nc2Nc2ccc(OC)cc2)cc1	/	/	-29.4%	/	/	-8.0%
COc1ccccc1CN1C(=O)C(C)ON=C1c1ccccc1F (stereo not drawn)	17.5%	-2.5%	?	20.8	/	-23.8%
CCN1CCN(Cc2c(O)ccc3oc(C)c(C(=O)Nc4ccc(OC)c(Cl)c4)c23)CC1	/	/	?	/	/	23.1µM*
O=C(C[C@H]1C/C=C\CCC(=O)O[C@@H](c2ccccc2)CNC1=O)NCCO	14.3%	-0.5%	1.9%	24.0	-1.7%	0.6%
SMILES	HT1080NT lethal	HT1080 IDH1KD tx	DT40 TDP1 no CPT	IL-1B inflam inh	uPA generation	TDP1 cell CPT
CCC(=O)N1CCCC1(C)C(=O)Nc1ccc2nc(C)ccc2c1 (stereo not drawn)	14.5%	?	7.5%	2.9	/	-16.8%
Cc1cccc(N2CCN(C(=O)C3CCCCC3)CC2)c1C	-1.8%	-6.9%	17.8µM*	-65.0*	0.2%	29.1µM*
Cc1csc(NC(=O)CSc2nnc(C)n2Cc2ccco2)n1	-1.3%	0.7%	0.3%	-1.2	-4.8%	-3.0%
COc1ccc(CN2C[C@@H](CO)O[C@@H](n3cnc4c(NCc5ccc(F)cc5)ncnc43)C2)cc1	-2.7%	-18.8%	?	28.3	/	?
CC(C)(C)S(=O)N1Cc2cc(C(=O)N3CCOCC3)nc(-c3cccc(Br)c3)c2[C@@H]1CCO (stereo partly drawn)	5.5%	11.3%	-22.5%	-6.2	/	-18.7%
O=C(CNC(=O)/C=C/c1ccco1)N=Nc1c(O)[nH]c2ccccc12	-0.9%	3.0%	-22.3%	2.2	9.9%	6.7%
COc1cc(NC(=O)c2ccc(C(C)(C)C)cc2)c(OC)cc1NC(=O)CN1CCCCC1	0.3%	-2.5%	20.6µM*	-23.5	-5.8%	?
CCc1nc2c(OCC(=O)C(C)(C)C)cccn2c1N(C)C(=O)COc1ccccc1	8.7%	0.0%	-1.9%	4.8	/	-23.2%
CC(=O)c1ccc(N2CCN(S(=O)(=O)c3ccc(-c4coc(C)n4)cc3)CC2)cc1	/	/	-21.7%	/	/	-22.2%
CC(C)C(c1nnnn1Cc1ccccc1)N1CCc2ccccc2C1 (stereo not drawn)	-3.7%	8.0%[9.24 µM]	16.4µM*	6.0	1.4%	?
Cc1csc(SCC(=O)NC2CCS(=O)(=O)C2)n1 (stereo not drawn)	-0.9%	14.8%	?	-12.5	6.6%	13.4%
O=C(Cc1cccs1)NNC(=S)NC(=O)c1ccc(F)c(F)c1	-1.5%	13.2%	?	29.8	0.5%	20.6µM*
CCCC(=O)NC(c1cccc([N+](=O)[O-])c1)c1ccc2cccnc2c1O (stereo not drawn)	?	?	2.91µM*	58.1	/	11.6µM*
C/C=C/c1cnc2c(c1)C(=O)N([C@@H](C)CO)C[C@H](C)[C@@H](CN(C)S(=O)(=O)c1ccc(C)cc1)O2	-2.8%	2.7%	23.1µM*	-10.9	/	23.1µM*
N=c1c2c(-c3ccccc3)c(-c3ccccc3)n(Cc3ccco3)c2ncn1CCO	18.4µM*	18.4µM*	6.51µM*	?	-6.8%	7.31µM*
